ALR H2O2 inh = human ALR oxidase inhibition via reduced H2O2 | purified ALR, DTT oxidation, H2O2 HRP-luminol luminescence | inhibition, % (no concentration beside the values) | 3.8% of 290,000 active | AID 485317;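 active = mean replicate inhibition above about 79%, with every replicate also reaching it, limit read from the data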
Target sequence (P55789 whole entry, looked up): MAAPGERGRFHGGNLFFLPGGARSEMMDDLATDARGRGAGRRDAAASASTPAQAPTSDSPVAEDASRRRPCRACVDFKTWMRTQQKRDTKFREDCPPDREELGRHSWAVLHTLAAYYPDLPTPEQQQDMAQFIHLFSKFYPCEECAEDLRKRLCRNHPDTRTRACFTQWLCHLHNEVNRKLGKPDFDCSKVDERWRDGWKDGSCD
PfG6PD inh = PfG6PD (Plasmodium falciparum) enzyme inhibition; PfGluPho enzyme, NADPH resazurin-diaphorase fluorescence; inhibition, % at 20 µM; 0.78% of 350,000 active;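 active = inhibition reaching at least a set limit at 20 µM in the primary screen, cut at about 59% in these data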;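 note: 0% = DMSO wells with substrate and 100% = DMSO wells lacking glucose-6-phosphate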
PHOSPHO1 inh = blocks human PHOSPHO1 phosphatase activity. Q8TCT1. recombinant PHOSPHO1, absorbance phosphatase assay. inhibition, % at 13.3 µM. 1.1% of 290,000 active; in the data active = inhibition above about 60%
Target sequence (Q8TCT1 whole entry, looked up): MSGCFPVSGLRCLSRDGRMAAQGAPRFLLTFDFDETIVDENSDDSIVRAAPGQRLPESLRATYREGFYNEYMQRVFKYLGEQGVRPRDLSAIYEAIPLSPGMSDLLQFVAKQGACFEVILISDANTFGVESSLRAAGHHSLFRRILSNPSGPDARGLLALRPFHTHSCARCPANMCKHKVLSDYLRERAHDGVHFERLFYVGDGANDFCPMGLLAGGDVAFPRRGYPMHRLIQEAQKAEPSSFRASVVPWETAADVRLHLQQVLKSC
M18AAP inhibitor = PfM18AAP enzyme inhibition | inhibition, % at 7.35 µM | recombinant PfM18AAP, H-Glu-NHMec fluorogenic cleavage | AID 1822 | 1.2% of 290,000 active;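 active = inhibition above the campaign mean inhibition over all tested compounds plus 3 SD, cut at about 28% in these data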;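 note: 0% = plate median of test compound wells and 100% = 2 mM ZnCl2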
Cardio protect = myocardial damage modulation in H9c2 cells. H9c2 cardiomyocytes, H2O2 injury protection, ATPLite, 2 h. protection from H2O2 cell death, % at 20 µM. 0.63% of 360,000 active;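 active = compounds giving at least 50% protection of heart cells from peroxide-induced death in the single-dose screen, raw or plate-pattern-corrected value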;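 note: 0% = DMSO wells with peroxide and 100% = DMSO wells without peroxide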
Starred values were filed as active, the others as inactive; ? = inconclusive; nt = no result shown. Shown are actives, neighbours in structure and some others; about 5.6% of the full set was active somewhere.

SMILES	ALR H2O2 inh	PfG6PD inh	PHOSPHO1 inh	M18AAP inhibitor	Cardio protect
COc1cccc(-c2nc(CS(=O)(=O)CC(=O)NCc3ccc4c(c3)OCO4)c(C)o2)c1	95*	-4	16	7	11
CCCCc1nc(Cl)c(C#N)c2c1CCCC2	-11	-6	-2	-3	-5
CC(C)CCN(C(=O)c1cc(=O)[nH]c2ccccc12)c1c(N)n(Cc2ccccc2)c(=O)[nH]c1=O	-2	7	nt	nt	4
CCn1c(=NC(=O)CSC(C)=O)sc2cc(F)ccc21	98*	-16	12	7	3
Cc1ccn2c(Nc3ccc4c(c3)OCO4)c(-c3ccccn3)nc2c1	58	53	-6	8	9
CCN(CC)S(=O)(=O)c1ccc(C(=O)Nc2ccc(Cc3ccncc3)cc2)cc1	nt	11	6	0	-20
CCCNC(=O)c1ccc2c(=O)c(O)c(-c3cccc(Br)c3)[nH]c2c1	-11	-18	0	nt	54*
Nc1cc(=O)[nH]c(SCC(=O)Nc2nnc(-c3ccccc3)s2)n1	18	0	44	3	2
FC(F)c1nc2nc(Cl)c(Cl)nc2[nH]1	nt	2	nt	nt	1
C#CCOCCOCCOCCNc1nc(N2CCN(C(=O)[C@H](CCCCN)n3cc([C@@H](N)C(C)CC)nn3)CC2)nc(N2CCN(C(=O)[C@H](Cc3cc4ccccc4[nH]3)n3cc([C@@H](N)CC(C)C)nn3)CC2)n1 (stereo not given in full)	-48	60*	9	3	-2
Cc1ccc(C2(C)NC(=O)N(CC(=O)NNC(=O)c3cc(C)oc3C)C2=O)cc1 (stereo not given)	5	-24	nt	nt	0
CCOC(=O)c1c(-c2ccccc2)csc1NC(=O)C1CCCO1 (stereo not given)	nt	36	72*	13	-2
O=C(O)c1cscc1-c1cccc2ccccc12	nt	6	nt	nt	3
CC1(N(O)C=C2C=CC(=O)C=C2)CCCCC1=O (stereo not given)	99*	-20	32	-4	4
O=C(Cc1cccc(NC(=O)C2CCN(S(=O)(=O)c3cccc([N+](=O)[O-])c3)CC2)c1)Nc1cccc(C(=O)N2CCCCC2)c1	nt	-10	nt	nt	4
C=CCN1C=CC(=CC=C(C#N)C#N)C=C1	99*	2	28	-4	7
CCOC(=O)NC1(Nc2ccc(Cl)cn2)Oc2ccccc2O1	nt	nt	9	57*	nt
CC(C)(C)c1ccc(C(=O)NCC(=O)NCc2ccccn2)cc1	-6	10	nt	nt	5
COc1cc(Nc2nc3ccccc3n3nnnc23)cc(OC)c1OC	nt	-7	9	8	68*
COc1cccc(OC)c1/C(O)=C(\C#N)c1nc2ccccc2[nH]1	28	-1	60*	3	12
Cc1[nH]n(-c2ccccc2)c(=O)c1/C=N/N(C)c1ccccc1	82*	28	1	-14	20
Cc1ccc(C(=O)c2coc3cc([N+](=O)[O-])c(O)c([N+](=O)[O-])c23)cc1	-20	13	4	33*	-11
C[C@@H]1CNC(=O)c2c(C(=O)NCC(=O)OC(C)(C)C)ncn21	nt	13	nt	nt	8
Cc1nc2c(OCc3ccc(C(F)(F)F)cc3)cccn2c1N(C)CC1CC1	nt	nt	nt	nt	-9
O=C(c1ccccc1)c1cccn1CC(=O)N1CCN(c2ccccc2)CC1	97*	8	42	6	2
SMILES	ALR H2O2 inh	PfG6PD inh	PHOSPHO1 inh	M18AAP inhibitor	Cardio protect
Cc1cccc(CC2CC(=O)N(c3ccc(C)cc3Br)C2=O)c1 (stereo not given)	18	13	31	-11	7
CCCOc1ccc(C(=O)NC(=S)Nc2nc3ccccc3s2)cc1	-2	-7	85*	-13	-11
O=C1OCC(CO)(CO)N=C1NNc1ccccc1Cl	99*	-4	82*	7	-2
O=C1CSC(=S)N1N=Cc1c(O)ccc2ccccc12	nt	54	nt	nt	56*
CC(C)(C)[C@@H]1COC(=O)[C@H](Cc2ccc(F)cc2)CC/C=C\C[C@@H](CC(=O)NCCO)C(=O)N1	nt	-3	nt	nt	-10
COc1ccc(NC(=O)CN(c2ccccc2F)S(=O)(=O)c2ccc(C)cc2)c(OC)c1	-1	-3	29	2	-8
O=C(O)C1Nc2c(C(=O)N3CCOCC3)cccc2C2C=CCC12 (stereo not given)	-40	16	63*	13	4
Cc1cc(C(=O)NNc2ccc(Cl)cc2)no1	?	2	33	18	-5
O=C(CN1CC(=O)Oc2ccccc21)OCC(=O)c1ccc(Br)cc1	-11	-17	nt	20	57*
O=c1c(C(c2ccc(Cl)cc2)c2c(O)nc3n(c2=O)CCS3)c(O)nc2n1CCS2	98*	-7	2	-7	16
COc1cccc(-c2nn(-c3ccccc3)cc2C(=O)Nc2nccs2)c1	-2	28	14	1	63*
Cc1c(Cl)cccc1NC(=S)Nc1ccc2[nH]c(=O)[nH]c2c1	95*	44	-5	8	-3
CCOC(=O)c1cn(CC)c2ccc(Br)cc2c1=O	0	9	78*	0	3
COc1cccc(-n2cnc3cccc(N)c32)c1	87*	10	-18	-4	-1
C=CCn1c(C)cc(C(=O)COC(=O)c2ccc3c(c2)NC(=O)CS3)c1C	98*	32	-2	10	2
CC1Sc2ccc(S(=O)(=O)CCC(=O)Nc3ccccn3)cc2NC1=O (stereo not given)	-1	2	14	29*	2
CCOc1cc(Cl)c(S(=O)(=O)NCCCn2ccnc2)cc1Cl	-11	34	nt	-17	-14
OC[C@@H]1CN(C2CCCC2)C[C@H](n2cnc3c(NC4CC4)ncnc32)O1	nt	nt	nt	nt	-1
c1ccc(Nc2nc(N3CCCC3)nc(N3CCCC3)n2)cc1	-3	7	-9	8	-2
O=C(O)c1cccc2c(-c3ccccc3)c(-c3ccccc3)[nH]c12	98*	-31	23	-10	-5
Cc1cc(C)c2[nH]c(=S)cc(C)c2c1	4	49	104*	20	8
S=C(NCCc1ccccc1)Nc1ccc(Nc2ccccc2)cc1	98*	23	14	4	-18
CCCC1CC(C)(/C(C)=N\NC(N)=S)OC1=O (stereo not given)	4	-13	53	28*	-3
CCCCc1ccc(-c2csc(/C(C#N)=C\c3ccco3)n2)cc1	84*	-3	19	6	-5
Cn1c(-c2ccc(F)cc2)cnc1NCc1cccc(F)c1	nt	-18	47	-3	2
O=[N+]([O-])c1ccccc1N/N=C/c1c[nH]c2ccccc12	5	33	24	-7	0
Cc1ccc(OCc2nnc(SCC(=O)c3ccccc3)n2Cc2ccco2)cc1	26	26	92*	0	-15
CNS(=O)(=O)c1ccc2nc(NC(=O)/C=C/c3ccco3)sc2c1	5	-1	9	2	64*

Source: PubChem (several laboratories)
